# The sample as a whole holds a higher share of the strongest signals than the screen did.
# Legend:
# Test in all cases: glycan array binding signal (z-score within array); higher = stronger binding
# Conditions in all cases: glycan notation: IUPAC condensed, linker removed
# [1] = target: Gal3S(b1-3)GalNAc
# How it was run: (§1)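 Glycan array data came from 3228 arrays in the Consortium for Functional Glycomics database, and only arrays with an available protein sequence were kept. Glycan names were put into IUPAC-condensed notation, and columns mapping to the same glycan were averaged. The binding signal is a within-array Z-score, averaged across arrays of one protein sequence run at different concentrations or buffers and across linkers. A negative Z-score can be read as non-binding.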
# [2] = target: Gal3S(b1-4)GlcNAc6S
# How it was run: as §1
# [3] = target: Gal6S(b1-4)Glc
# How it was run: as §1
# [4] = target: GalNAc(a1-3)GalNAc(b1-3)Gal(a1-4)Gal(b1-4)GlcNAc
# How it was run: as §1
# [5] = target: GlcA3S(b1-3)Gal(b1-4)GlcNAc(b1-2)Man
# How it was run: as §1
# [6] = target: GlcA3S(b1-3)Gal(b1-4)GlcNAc(b1-3)Gal(b1-4)Glc
# How it was run: as §1
# [7] = target: GlcNAc(a1-4)Gal(b1-4)GalNAc
# How it was run: as §1
# [8] = target: GlcNAc(b1-2)Man(a1-3)[GlcNAc(b1-4)][GlcNAc(b1-2)Man(a1-6)]Man(b1-4)GlcNAc(b1-4)GlcNAc
# How it was run: as §1
# [9] = target: GlcNAc(b1-2)Man(a1-3)[GlcNAc(b1-4)][GlcNAc(b1-2)Man(a1-6)]Man(b1-4)GlcNAc(b1-4)[Fuc(a1-6)]GlcNAc
# How it was run: as §1
# [10] = target: GlcNAc(b1-2)[GlcNAc(b1-4)]Man(a1-3)[GlcNAc(b1-4)][GlcNAc(b1-2)Man(a1-6)]Man(b1-4)GlcNAc(b1-4)GlcNAc
# How it was run: as §1
# [11] = target: GlcNAc(b1-3)Gal(b1-4)GlcNAc(b1-6)[Gal(b1-3)]GalNAc
# How it was run: as §1
# [12] = target: Man(a1-3)[Man(a1-6)]Man(a1-6)[Man(a1-3)]Man(b1-4)GlcNAc(b1-4)GlcNAc
# How it was run: as §1
# [13] = target: Neu5Ac(a2-3)Gal
# How it was run: as §1
# [14] = target: Neu5Ac(a2-3)Gal(b1-3)GalNAc(b1-3)Gal(a1-4)Gal(b1-4)Glc
# How it was run: as §1
# [15] = target: Neu5Ac(a2-3)Gal(b1-4)GlcNAc(b1-2)Man(a1-3)[GlcNAc(b1-2)Man(b1-4)GlcNAc(b1-2)Man(a1-6)]Man(b1-4)GlcNAc(b1-4)GlcNAc
# How it was run: as §1
# [16] = target: Neu5Ac(a2-3)Gal(b1-4)GlcNAc(b1-2)Man(a1-3)[Neu5Ac(a2-3)Gal(b1-4)GlcNAc(b1-2)Man(a1-6)]Man(b1-4)GlcNAc(b1-4)[Fuc(a1-6)]GlcNAc
# How it was run: as §1
# [17] = target: Neu5Ac(a2-3)Gal(b1-4)GlcNAc(b1-2)[Neu5Ac(a2-3)Gal(b1-4)GlcNAc(b1-4)]Man(a1-3)[GlcNAc(b1-4)][Neu5Ac(a2-3)Gal(b1-4)GlcNAc(b1-2)[Neu5Ac(a2-3)Gal(b1-4)GlcNAc(b1-6)]Man(a1-6)]Man(b1-4)GlcNAc(b1-4)GlcNAc
# How it was run: as §1
# [18] = target: Neu5Ac(a2-3)Gal(b1-4)GlcNAc(b1-2)[Neu5Ac(a2-3)Gal(b1-4)GlcNAc(b1-4)]Man(a1-3)[GlcNAc(b1-4)][Neu5Ac(a2-3)Gal(b1-4)GlcNAc(b1-4)Man(a1-6)]Man(b1-4)GlcNAc(b1-4)GlcNAc
# How it was run: as §1
# [19] = target: Neu5Ac(a2-3)Gal(b1-4)GlcNAc(b1-3)Gal(b1-4)GlcNAc(b1-3)Gal(b1-4)GlcNAc(b1-2)Man(a1-3)[Neu5Ac(a2-3)Gal(b1-4)GlcNAc(b1-3)Gal(b1-4)GlcNAc(b1-3)Gal(b1-4)GlcNAc(b1-2)Man(a1-6)]GalNAc
# How it was run: as §1
# [20] = target: Neu5Ac(a2-3)Gal(b1-4)GlcNAc(b1-3)Gal(b1-4)GlcNAc(b1-3)GalNAc
# How it was run: as §1
# [21] = target: Neu5Ac(a2-6)Gal(b1-4)GlcNAc(b1-2)Man(a1-3)[Neu5Ac(a2-6)Gal(b1-4)GlcNAc(b1-2)Man(a1-6)]Man(b1-4)GlcNAc(b1-4)GlcNAc
# How it was run: as §1
# [22] = target: Neu5Ac(a2-6)Gal(b1-4)GlcNAc(b1-2)Man(a1-3)[Neu5Ac(a2-6)Gal(b1-4)GlcNAc(b1-2)Man(a1-6)]Man(b1-4)GlcNAc(b1-4)[Fuc(a1-6)]GlcNAc
# How it was run: as §1
# [23] = target: Neu5Ac(a2-6)Gal(b1-4)GlcNAc(b1-2)Man(a1-6)[Man(a1-3)]Man(b1-4)GlcNAc(b1-4)GlcNAc
# How it was run: as §1
# [24] = target: Neu5Ac(a2-6)Gal(b1-4)GlcNAc(b1-3)Gal(b1-4)GlcNAc(b1-3)[Neu5Ac(a2-6)Gal(b1-4)GlcNAc(b1-3)Gal(b1-4)GlcNAc(b1-6)]GalNAc
# How it was run: as §1
# [25] = target: Neu5Ac(a2-6)GalNAc
# How it was run: as §1
# [26] = target: Neu5Ac(a2-8)Neu5Ac
# How it was run: as §1
# [27] = target: Neu5Ac(a2-8)Neu5Ac(a2-3)Gal(b1-3)GalNAc(b1-4)[Neu5Ac(a2-8)Neu5Ac(a2-3)]Gal(b1-4)Glc
# How it was run: as §1
# [28] = target: Neu5Ac(a2-8)Neu5Ac(a2-8)Neu5Ac(a2-8)Neu5Ac(a2-3)[GalNAc(b1-4)]Gal(b1-4)Glc
# How it was run: as §1
# [29] = target: Neu5Ac9Ac(a2-3)Gal(b1-3)GlcNAc
# How it was run: as §1
# [30] = target: Neu5Gc(a2-8)Neu5Gc(a2-3)Gal(b1-4)GlcNAc(b1-3)Gal(b1-4)GlcNAc
# How it was run: as §1
binder,measurement,setting,value
"AAL (Agrocybe aegerita), Q6WY08 (protein) MQGVNIYNISAGTSVDLAAPVTTGDIVTFFSSALNLNAGAGNPNNTTLNLFAENGAYLLHIAFRLQENVIIFNSRQPDGPWLVEQRVSDVANQFAGIDGKAMVTVFDHGDKYQVVINEKTVIQYTKQISGLTLSLSYNATEETSIFSTVVEAVTYTGLALEHHHHHH",glycan array binding signal (z-score),[1],9.4
same,glycan array binding signal (z-score),[2],3.66
same,glycan array binding signal (z-score),[3],-0.141
same,glycan array binding signal (z-score),[4],-0.137
same,glycan array binding signal (z-score),[5],6.26
same,glycan array binding signal (z-score),[6],10.9
same,glycan array binding signal (z-score),[7],-0.152
same,glycan array binding signal (z-score),[8],-0.151
same,glycan array binding signal (z-score),[9],-0.151
same,glycan array binding signal (z-score),[10],-0.14
same,glycan array binding signal (z-score),[11],-0.134
same,glycan array binding signal (z-score),[12],-0.118
same,glycan array binding signal (z-score),[13],-0.138
same,glycan array binding signal (z-score),[14],1.72
same,glycan array binding signal (z-score),[15],5.88
same,glycan array binding signal (z-score),[16],3.85
same,glycan array binding signal (z-score),[17],2.98
same,glycan array binding signal (z-score),[18],5.72
same,glycan array binding signal (z-score),[19],-0.107
same,glycan array binding signal (z-score),[20],-0.106
same,glycan array binding signal (z-score),[21],-0.134
same,glycan array binding signal (z-score),[22],-0.131
same,glycan array binding signal (z-score),[23],-0.148
same,glycan array binding signal (z-score),[24],-0.138
same,glycan array binding signal (z-score),[25],-0.164
same,glycan array binding signal (z-score),[26],-0.146
same,glycan array binding signal (z-score),[27],-0.138
same,glycan array binding signal (z-score),[28],-0.132
same,glycan array binding signal (z-score),[29],-0.156
same,glycan array binding signal (z-score),[30],2.45

# Reference: the supplement of paper PMC8728848
